Source: PubChem BioAssay AID1159580 (chemical genetic matrix, 2015)
The whole screen tested about 5,500 compounds, of which about 2,000 (36%) were called active. Another 18% or so got no clear call; they are omitted. No stated cut-off is given here; in the data, active means normalized growth mostly below about 0.91 (no sharp cut-off); inconclusive means no clear call, values can overlap the other calls; inactive means mostly above about 0.92. This is one part of the list.

Assay: chemical genetic growth profiling, strain panel (AID 1159580);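 further: tested at 20 µM; growth read once vehicle control cultures reached saturation at 30 °C; 1 = growth at the plate median or of vehicle wells; lower values mean less growth of the strain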
Settings: S. cerevisiae deletion strains, growth OD

Measured: normalized growth

CC(C)c1ccc(NC(=S)NC(=O)c2ccccc2)cc1
inactive: locus YAR019C, strain CDC15, active compounds read low 0.964 | locus YBL105C, strain PKC1, active compounds read low 0.952 | locus YBR135W, strain CKS1, active compounds read low 0.957 | locus YBR136W, strain MEC1, active compounds read low 0.963 | locus YBR160W, strain CDC28, active compounds read low 0.961 | locus YDL017W, strain CDC7, active compounds read low 0.96 | locus YDL028C, strain MPS1, active compounds read low 0.953 | locus YDL101C, strain DUN1, active compounds read low 0.96 | locus YDL108W, strain KIN28, active compounds read low 0.971 | locus YDL132W, strain cdc53, active compounds read low 0.953 | locus YDL214C, strain PRR2, active compounds read low 0.939 | locus YDR052C, strain DBF4, active compounds read low 0.962 | locus YDR054C, strain cdc34, active compounds read low 0.94 | locus YDR226W, strain ADK1, active compounds read low 0.955 | locus YDR477W, strain SNF1, active compounds read low 0.923 | locus YER123W, strain YCK3, active compounds read low 0.959 | locus YER133W, strain GLC7, active compounds read low 0.938 | locus YFL009W, strain cdc4, active compounds read low 0.952 | locus YFL029C, strain CAK1, active compounds read low 0.953 | locus YFR003C, strain YPI1, active compounds read low 0.961 | locus YFR019W, strain FAB1, active compounds read low 0.999 | locus YFR028C, strain CDC14, active compounds read low 0.958 | locus YGR040W, strain KSS1, active compounds read low 0.918 | locus YGR052W, strain FMP48, active compounds read low 1.03 | locus YGR092W, strain DBF2, active compounds read low 0.851 | locus YHR079C, strain IRE1, active compounds read low 0.882 | locus YHR082C, strain KSP1, active compounds read low 0.974 | locus YHR205W, strain SCH9, active compounds read low 0.904 | locus YIL147C, strain SLN1, active compounds read low 0.963 | locus YJL095W, strain BCK1, active compounds read low 0.883 | locus YJL128C, strain PBS2, active compounds read low 0.94 | locus YJL157C, strain FAR1, active compounds read low 0.923 | locus YJR016C, strain ILV3, active compounds read low 0.958 | locus YJR066W, strain TOR1 (second series), active compounds read low 0.906 | locus YJR066W, strain TOR1, active compounds read low 0.891 | locus YKL048C, strain ELM1, active compounds read low 0.968 | locus YKL067W, strain YNK1, active compounds read low 0.953 | locus YKL101W, strain HSL1, active compounds read low 0.957 | locus YKL193C, strain SDS22, active compounds read low 0.954 | locus YKL203C, strain TOR2, active compounds read low 0.96 | locus YLR113W, strain HOG1, active compounds read low 0.919 | locus YLR133W, strain CKI1, active compounds read low 0.941 | locus YLR403W, strain SFP1, active compounds read low 0.879 | locus YML070W, strain DAK1, active compounds read low 0.97 | locus YMR001C, strain CDC5, active compounds read low 0.951 | locus YMR205C, strain PFK2 (second series), active compounds read low 0.956 | locus YMR277W, strain FCP1, active compounds read low 0.962 | locus YNL006W, strain LST8, active compounds read low 0.966 | locus YNL020C, strain ARK1, active compounds read low 0.926 | locus YNL161W, strain CBK1, active compounds read low 0.959 | locus YNL183C, strain NPR1, active compounds read low 0.957 | locus YNL207W, strain RIO2, active compounds read low 0.953 | locus YNL222W, strain SSU72, active compounds read low 0.959 | locus YNL307C, strain MCK1 (second series), active compounds read low 0.91 | locus YOL078W, strain AVO1, active compounds read low 0.956 | locus YOL136C, strain PFK27, active compounds read low 0.959 | locus YOR061W, strain CKA2, active compounds read low 0.904 | locus YOR119C, strain RIO1, active compounds read low 0.921 | locus YOR231W, strain MKK1, active compounds read low 0.911 | locus YOR329C, strain SCD5, active compounds read low 0.956 | locus YPL031C, strain PHO85, active compounds read low 0.898 | locus YPL153C, strain RAD53, active compounds read low 0.921 | locus YPL204W, strain HRR25, active compounds read low 0.933 | locus YPL209C, strain IPL1, active compounds read low 0.954 | locus YPL256C, strain CLN2, active compounds read low 0.92 | locus YPR025C, strain CCL1, active compounds read low 0.955 | locus YPR106W, strain ISR1, active compounds read low 0.958 | locus YPR111W, strain DBF20, active compounds read low 0.964 | strain NNK1, active compounds read low 0.967 | strain TSCII, active compounds read low 0.947
active: locus YHR030C, strain SLT2, active compounds read low 0.797
